Assay outcomes as filed in PubChem BioAssay.
HT1080 IDH1KD tx: toxicity to HT-1080 IDH1 knockdown cells (counter line). HT-1080 IDH1 knockdown viability, ATP luminescence, 48 h. Potency, µM (doses to about 46.1 µM), for inactives: top-dose activity, negative = toxicity, hits mostly cytotoxic. hit rate 2% among 360,000. AID 686971;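 further: potency means the concentration at half of the fitted maximal effect; 0% = DMSO wells and -100% = cell-free medium wells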
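Luminescent ATP read-out (CellTiter-Glo, 10 min at room temperature) after 48 h compound exposure at 37 °C gave viability of IDH1-knockdown HT-1080 cells. Activity was normalised to DMSO and cell-free wells, then fitted as concentration-response curves.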
HT1080-NT tox: kills 2HG-producing HT-1080-NT fibrosarcoma cells; HT-1080-NT fibrosarcoma viability, CellTiter-Glo ATP luminescence, 48 h; Potency, µM (highest dose often 46.1 µM), for the others: top-dose activity, negative = less viability, hits mostly cytotoxic; hit rate 1.6% among 360,000;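 further: NT is the 2HG producing partner of a matched IDH1 knockdown line; potency means the concentration at half of the fitted maximal effect; 0% = DMSO-treated cells and -100% = media-only wells without cells; nearly all actives have a fitted effect of over 55% in size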
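750 cells/well, RPMI + 5% FBS; 2 h settle, compound pin-transfer, 48 h at 37 degrees C. CellTiter-Glo 10 min RT, luminescence. Normalized to DMSO and media-only wells.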
TDP1 cell CPT: DT40-hTDP1 cell growth loss with CPT; Potency, µM (series often up to 46.2 µM), for inactives: top-dose activity change, negative = growth inhibition, hits mostly inhibitors; chicken DT40 Tdp1-/-;hTDP1 cells + 20 nM CPT, ATP luminescence, 48 h; hit rate 12% among 420,000; further: potency means the concentration at half of the fitted maximal effect; nearly all actives have a fitted effect of over 55% in size
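Cell growth measured by CellTiter-Glo luminescence after a minimum 48 h, 37 C compound exposure with 20 nM CPT in Tdp1-knockout DT40 cells stably expressing hTDP1, seeded 400/well; qHTS titration format.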
IL-1B inflam inh: inflammasome signaling inhibition, IL-1 beta readout | THP-1 LPS/ATP IL-1B secretion, AlphaLISA, 16 h; active compounds read low | activity change, % at 57.5 µM | hit rate 4.7% among 360,000 | AID 743279; in the data active means activity change below about -50%; inconclusive means mostly about -30% to -49%
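THP-1 cells pretreated 1 hr with compounds (up to 57.5 uM final), then stimulated with LPS (250 ng/mL final) plus ATP (1.25 mM final); secreted IL-1B measured by AlphaLISA after 16 hr, decreased signal indicating inhibition.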
DT40 TDP1 no CPT: qHTS for Inhibitors of human tyrosyl-DNA phosphodiesterase 1 (TDP1): qHTS in cells in absence of CPT; hit rate 15% among 420,000; DT40 Tdp1-/- hTDP1 cells, no CPT, ATP luminescence, 48 h; Potency, µM (highest dose often 46.2 µM), without a hit: top-dose activity change, negative = growth inhibition, usual class: inhibitors; AID 686978, 2013; further: potency means the concentration at half of the fitted maximal effect; nearly all actives have a fitted effect of over 55% in size
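A cellular qHTS used chicken DT40 cells lacking endogenous Tdp1 but carrying stably transfected human TDP1. Compounds were applied without camptothecin, and cell growth kinetics were judged by ATP-dependent luminescence after ≥48 hr.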
An asterisk follows results filed as active; ? = inconclusive; . = no result shown; ! = not active in a repeat. The list is not random: actives were taken first. Their share in the collection is about 19%. Unless noted, the call rests on the fitted dose curve; in most records, active means well fitted curve in the direction sought with a large enough effect; inconclusive means small, poorly fitted or top-dose-only effect, or another doubt; inactive means no such curve, though single readings can be large; an effect the other way counts as inactive or inconclusive. Unless noted, on the % scale 0 is the no-effect control and ±100 the full control effect.

SMILES	HT1080 IDH1KD tx	HT1080-NT tox	TDP1 cell CPT	IL-1B inflam inh	DT40 TDP1 no CPT
O=C(/C=C/c1ccco1)NC(=S)Nc1nc(-c2ccc(Cl)cc2)cs1	-8%	-1%	5.2µM*	-8	4.6µM*
COc1ccccc1N(C(=O)c1snc(C(N)=O)c1N)C(C(=O)NCc1ccccc1)c1ccc(C)o1 (configuration not stated)	-12%	-9%	?	-73*	?
COc1cccc(NC(=O)CN(C)C(=O)/C=C/c2ccc3ccccc3n2)c1	-11%	-7%	6%	-77*	-12%
CCOc1ccc(S(=O)(=O)N2CCN(S(=O)(=O)c3ccc(C)c(C)c3)CC2)cc1	-3%	-4%	1%	-5	?
COc1ccc(OC)c(CCNC(=O)C(C)n2nc(C)c3c(C)n(-c4ccc(C)cc4)nc3c2=O)c1 (configuration not stated)	21µM*	-17%	?	7	18µM*
O=C1c2cccc3c2C2(O)c4c1cccc4C(=O)c1cccc(c12)C3=O	15%	15%	?	19	?
CC(C)(C)n1nc(-c2ccc(Cl)cc2)c2c(N)ncnc21	?	-20%	8.2µM*!	-9	18µM*!
CC(=O)Nc1cccc(-c2ccnc3c2CC(C(=O)NCc2cccnc2)O3)c1 (configuration not stated)	?	?	-13%	22	?
O=C(NC1CCN(S(=O)(=O)c2cccc(F)c2)CC1)c1cccc(F)c1	10%	15%	-21%	-16	5%
CC(C)C(NC(=O)c1ccccc1F)C(=O)NCc1ccc(F)cc1 (configuration not stated)	6%	-2%	-6%	11	-10%
COC1=C(Br)C(=O)c2ncccc2C1=O	8.2µM*	-22%	0.52µM*	-14	0.58µM*
CCCCCCCCN1C(=O)[C@H](CC(=O)N2CCCCC2)C[C@@]2(C(=O)OC)CC(C)(C)CC=C12	?	?	8.2µM*	8	6.5µM*
O=C(NNc1c2ccccc2nc2ccccc12)c1ccccc1O	?	?	?	-12	21µM*
COc1ccc(NC(=O)CSc2nc(N)c(NC(=O)c3cccs3)c(=O)[nH]2)cc1	-7%	2%	?	2	16%
C[C@H](NC(=O)c1nc[nH]c1C(=O)N[C@H](C)c1ccccc1)C(=O)OC(C)(C)C	0%	8%	15µM*	2	?
Nc1nc(=O)n(C2CCCCO2)cc1Br (configuration not stated)	10%	9%	-4%	3	13%
CC(=O)N/C(=C/c1ccccc1)c1sc2ccccc2[n+]1CCCCI	.	.	20µM*	.	11µM*
COc1cccc(CNC(=O)c2cc(=O)[nH]c3ccc(S(=O)(=O)N4CCOCC4)cc23)c1	10%	-3%	-1%	17	-4%
CN(C)c1ccc(C=c2c3ccccc3n3c2cc(-c2ccccc2)[n+]3C)cc1	21µM*	?	0.58µM*	-102*	0.37µM*
COCc1c(C(=O)NCCc2ccc(OC(F)F)cc2)oc2ccccc12	-1%	-5%	13µM*	-8	12µM*
COc1ccccc1NC(=O)CC(c1cc(OC)c(OC)c(OC)c1)N1Cc2ccccc2C1=O (configuration not stated)	.	.	-2%	.	-20%
COc1cc(C(C(=O)NC(C)(C)C)N(Cc2ccccc2)C(=O)c2cnccn2)cc(OC)c1OC (configuration not stated)	4%	5%	0%	0	-5%
Cc1ccc(C)c(NC(=O)Cn2nnc(C(=O)NCc3cccs3)c2N)c1	23µM*	?	?	22	?
CCc1nc2c(OCC(=O)c3ccc(Cl)cc3Cl)cccn2c1N(C)C(=O)c1cccs1	?	?	16µM*	?	18µM*
COc1ccc(-c2csc3ncnc(N4CCN(c5ccccc5)CC4)c23)cc1	?	-20%	?	-22	?
SMILES	HT1080 IDH1KD tx	HT1080-NT tox	TDP1 cell CPT	IL-1B inflam inh	DT40 TDP1 no CPT
O=[N+]([O-])c1cc(C(F)(F)F)ccc1NCCOc1ccccc1	-2%	-4%	-12%	-78*	-20%
CCOc1ccccc1NC(=O)CN1c2ccccc2S(=O)(=O)c2ccccc21	.	.	26µM*	.	?
Cc1ccccc1Cn1nc(C)c(NC(=O)C2(C)CC2(Cl)Cl)c1C (configuration not stated)	1%	1%	-14%	-1	-4%
CCOC(=O)N1CCN(c2ccc(C(=O)CC)cc2F)CC1	6%	6%	?	3	?
CCCc1cnc(NCCNCC(O)COc2ccc(Cl)c(Cl)c2)nc1 (configuration not stated)	21µM*	18µM*	16µM*	.	16µM*
N#Cc1ccc(C(=O)NC23CC4CC(CC(C4)C2)C3)cc1	11%	14%	3%	6	-15%
CCN(CC)S(=O)(=O)c1ccc(N2CCOCC2)c(NC(=O)COc2ccccc2)c1	-3%	5%	?	-2	?
CC(=O)NCC1CCCN(Cc2cn(-c3ccccc3F)nc2-c2cc(C)sc2C)C1 (configuration not stated)	-13%	4%	?	-56*	-23%
Cc1c(C(=O)OC2CCCCCC2)[nH]c2c1C(=O)CC(c1ccccc1)C2 (configuration not stated)	.	.	3.3µM*	.	3.7µM*
O=C(Nc1cccc(NC(=O)c2ccc([N+](=O)[O-])o2)c1)c1ccco1	10µM*	18µM*	5.8µM*	-90*	5.2µM*
CCC(C(=O)N/N=C/c1cccnc1)c1ccccc1 (configuration not stated)	5%	12%	5%	35	11%
Cc1cc(F)ccc1C(O)c1ncc(-c2ccccc2)[nH]1 (configuration not stated)	-9%	-9%	-27%	43	-18%
CN1CCN(c2ccc(C(CC(N)=O)NC(=O)c3ccccc3)cc2[N+](=O)[O-])CC1 (configuration not stated)	6%	6%	4%	15	-22%
O=[N+]([O-])c1ccc2nc(-c3ccc(OC(F)F)cc3)cn2c1	?	?	25%	16	-6%
Cc1c(CCC(=O)NC2CC2)c(=O)oc2c(C)c(O)ccc12	12%	7%	8%	?	-16%
CCOc1ccc(CCN2C(=S)N([C@@H](Cc3ccc(O)cc3)CN3CCC[C@@H]3CN3C(=S)NC[C@@H]3CC(C)C)C[C@@H]2Cc2ccccc2)cc1	1%	-17%	4.6µM*	-16	5.2µM*
CCOC(=O)c1c(NC(=O)COC(=O)Cn2cnc3c2c(=O)n(C)c(=O)n3C)sc(C)c1CC	0%	-4%	6.5µM*	15	-22%
COc1cccc(-c2cnc3c(NC=O)cc(-c4cccc(NC(C)=O)c4)cn23)c1	?	?	18µM*	143	21µM*
CC(C)(C)NC(=O)C(=O)NNC(=O)c1ccc(C(C)(C)C)cc1	-18%	-15%	?	14	?
